Sampled rows, rich in hits. Any-hit rate of the full collection: about 3.3%.
FGF22 binding: binders of recombinant human FGF22 by thermal shift; 340,000 compounds, 1.5% hits; Q9HCT0; AID 651658; SYPRO orange fluorescence; percent of sucrose octasulfate shift, DMSO zero; activity (Tm shift, normalised), % at 9.99 µM;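 active means mean Tm shift, scaled 0 neutral to 100 positive control, at about 1.3% or above, every replicate too, limit read from the data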
GSIS activator: primary screen for activators of insulin secretion dependent on glucose, INS-1E cells, GLuc reporter luminescence; 370,000 compounds, 0.61% hits; activation, % at 16.6 µM; INS-1E GLuc reporter insulin secretion, 2-3 h;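 active means lowest replicate activation of at least 40%, so every replicate reaches that level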;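 further: 0% = median of neutral control wells and 100% = median of IBMX positive control wells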
ERAP1 HTS inh: blocks human ERAP1 aminopeptidase activity; recombinant ERAP1, Leu-AMC fluorescence, 60 min; Q9NZ08; inhibition, % at 10.7 µM; AID 652197; 340,000 compounds, 0.15% hits;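 active means mean replicate inhibition of at least 30%, or all replicates individually reaching that 30% level; inactive means mean below 30% and not every replicate reaching it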;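 further: 0% = neutral control wells and 100% = L-leucinethiol positive control wells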
Target sequence (Q9NZ08 whole entry, looked up): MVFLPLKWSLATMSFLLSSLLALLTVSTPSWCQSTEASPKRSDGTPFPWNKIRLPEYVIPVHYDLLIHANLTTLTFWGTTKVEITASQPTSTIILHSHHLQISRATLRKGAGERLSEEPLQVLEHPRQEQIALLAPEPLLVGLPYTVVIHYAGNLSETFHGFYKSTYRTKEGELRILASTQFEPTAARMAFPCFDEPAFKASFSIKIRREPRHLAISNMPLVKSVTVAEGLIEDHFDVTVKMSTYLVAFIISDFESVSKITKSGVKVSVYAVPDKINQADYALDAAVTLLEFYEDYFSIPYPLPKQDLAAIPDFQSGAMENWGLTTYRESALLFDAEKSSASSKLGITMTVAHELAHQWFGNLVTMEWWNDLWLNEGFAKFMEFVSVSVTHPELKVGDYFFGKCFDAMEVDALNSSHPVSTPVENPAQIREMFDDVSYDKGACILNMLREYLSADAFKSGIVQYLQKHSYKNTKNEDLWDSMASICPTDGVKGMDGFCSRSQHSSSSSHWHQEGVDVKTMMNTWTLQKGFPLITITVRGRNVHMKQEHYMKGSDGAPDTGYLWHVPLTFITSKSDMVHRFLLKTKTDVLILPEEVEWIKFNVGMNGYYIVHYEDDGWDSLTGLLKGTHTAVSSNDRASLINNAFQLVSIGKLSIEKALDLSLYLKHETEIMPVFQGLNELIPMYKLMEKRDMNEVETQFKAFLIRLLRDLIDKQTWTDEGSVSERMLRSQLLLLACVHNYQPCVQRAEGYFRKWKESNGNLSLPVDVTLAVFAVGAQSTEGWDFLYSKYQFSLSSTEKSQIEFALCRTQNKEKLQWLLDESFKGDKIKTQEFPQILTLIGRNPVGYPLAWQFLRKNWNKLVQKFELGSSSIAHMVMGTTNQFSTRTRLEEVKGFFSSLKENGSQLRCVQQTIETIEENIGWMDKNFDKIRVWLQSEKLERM
CASP6 VEID inh: inhibitors of human caspase-6; P55212; purified caspase-6, Z-VEID-R110 cleavage fluorescence; inhibition, % at 12.5 µM; 350,000 compounds, 0.53% hits; AID 686996;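 active means mean inhibition across replicates at least about 35%, with every replicate also reaching that limit, limit read from the data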;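 further: 0% = median of neutral control wells and 100% = no fluorescence left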
SIRT5 block: blocks human SIRT5 desuccinylation of peptide; Q9NXA8; Purified SirT5, succinyl-peptide AMC, trypsin-coupled fluorescence; inhibition, % at 15 µM; 330,000 compounds, 1.1% hits; AID 652115; in the data active means inhibition above about 15%
* hit, by the source's call; . = no result shown.

SMILES	FGF22 binding	GSIS activator	ERAP1 HTS inh	CASP6 VEID inh	SIRT5 block
O=C(c1ccccc1)c1ccccc1C(=O)N1CCOCC1	0	-46	-2	-1	4
C=C1C(=O)[C@]23C[C@H]1CCC2[C@]1(C)CCC[C@@](C)(C(=O)O)C1C[C@@H]3O (some centres not stated)	0	16	0	4	.
Cn1c(SCC(=O)CC(=O)Nc2ccccc2)nnc1-c1ccc(O)cc1	0	-6	2	0	4
Cc1noc(C)c1NC(=O)Nc1cccc2c1O[C@@H](CN(C)C(=O)NC(C)C)[C@@H](C)CN([C@@H](C)CO)C2=O	1	1	0	0	0
COc1ccc(NC2CC(=O)N(c3cc([N+](=O)[O-])ccc3C)C2=O)cc1 (configuration not stated)	43*	-26	3	-1	1
O=C(Nc1cccc(F)c1)N1CC(=O)N2[C@H](CO)[C@@H](c3ccc(Br)cc3)[C@H]2C1	1	-13	3	0	-5
Cc1c(C(=O)OCC(=O)N2CC(C)CC(C)C2)oc2ccccc12 (configuration not stated)	46*	-2	0	3	-7
CCNC(=O)C[C@H]1CC[C@H]2[C@@H](COC[C@@H](O)CN2Cc2ccccc2F)O1	0	5	4	-4	0
CCN(C(=O)COC(=O)c1ccccc1OCc1ccc(Cl)cc1)C1CCS(=O)(=O)C1 (configuration not stated)	43*	.	5	1	.
O=C1NC(c2ccc(-c3ccccc3[N+](=O)[O-])o2)C(C(=O)c2ccccc2)C(O)(C(F)(F)F)N1 (configuration not stated)	43*	-4	-1	5	-5
Cc1ccc(S(=O)(=O)N(C)C[C@H]2OCCCC[C@@H](C)Oc3ccc(NC(=O)Nc4ccccc4)cc3C(=O)N([C@H](C)CO)C[C@H]2C)cc1	0	6	0	-2	-2
CCC(O)c1cnc(OCc2ccccc2)nc1OCc1ccccc1 (configuration not stated)	30*	34	-3	4	.
Cc1noc(C)c1S(=O)(=O)Nc1ccc2c(c1)CC(=O)N([C@@H](C)CO)C[C@H](C)[C@H](CN(C)S(=O)(=O)c1c(C)noc1C)O2	0	7	-2	-2	8
C[C@@H]1CN([C@H](C)CO)C(=O)c2c(c3ccccc3n2C)-c2ccccc2CO[C@H]1CN(C)Cc1ccc2c(c1)OCO2	0	-6	0	2	7
C[C@H]1CN([C@@H](C)CO)C(=O)c2cc(/C=C/c3ccccc3)cnc2O[C@@H]1CN(C)C(=O)Nc1ccc(C(F)(F)F)cc1	0	-14	0	-2	4
CSc1ncccc1C(=O)NCCc1ccccc1F	0	73*	-2	-4	-6
CCOc1ccc2nc(NCCNC(=S)NCCCN(C)C)c(C#N)cc2c1	0	2	0	-37	-3
C[C@@H]1CN([C@H](C)CO)C(=O)c2cccc(NC(=O)C3CCCCC3)c2O[C@@H]1CN(C)CC1CC1	0	13	0	1	21*
COc1ccc(C(=O)C2CCCN(C(=O)c3cccnc3OC)C2)cc1F (configuration not stated)	44*	0	3	-2	3
CN1CCSc2ccc(C(=O)Nc3cccc(F)c3)cc21	1	67*	8	-2	-3
CSc1ccc(S(=O)(=O)Nc2ccc(OCC(=O)N3CCOCC3)cc2)cc1	43*	0	-4	-3	-7
COc1cc(Cl)c(C)cc1NC(=O)CSc1sc2c(O)cc(=O)[nH]c2c1C#N	0	6	1	26	15*
CCOc1ccc(CCNC(=O)Cn2cccc2C(=O)c2ccccc2)cc1OCC	.	21	.	.	.
O=C(O)c1ccc(Nc2ncnc3ccccc23)cc1	0	14	2	-3	11
C[C@@H]1CN([C@@H](C)CO)C(=O)c2cc(NC(=O)CCC(F)(F)F)ccc2O[C@H]1CN(C)C(=O)Nc1ccc(F)cc1	0	1	-4	-1	-1
SMILES	FGF22 binding	GSIS activator	ERAP1 HTS inh	CASP6 VEID inh	SIRT5 block
O=C1c2ccccc2NC(c2ccccn2)N1c1ccc(Cl)cc1 (configuration not stated)	.	62*	.	.	.
Cc1onc(-c2ccccc2)c1-c1csc(N/N=C/c2ccccc2Cl)n1	0	.	-1	1	-4
COc1ccc(NC(=O)c2ccc3c(c2)N(C)CCS3)cc1	0	27	5	-2	-8
CC(C)NC(=O)C1(C)CCN1Cc1cccc(C#N)c1 (configuration not stated)	0	43*	0	1	.
COc1ccc(NC(=O)C(Cl)=C(Cl)Cl)cn1	0	-3	-2	0	-2
Cc1cc2c(cc1C)CSC(c1c(O)ccc3ccccc13)SC2	.	185*	.	.	.
CCOc1ccc(CCNC(=O)COc2cc(=O)n(C)c3ccccc23)cc1OCC	0	52*	-13	0	6
Cc1ccc(-n2nnnc2SCC(=O)NC2CC2)cc1C	0	5	3	57*	-3
O=C(C[C@@H]1CC[C@@H]2[C@H](COC[C@H](O)CN2C(=O)Nc2ccc(F)cc2)O1)NCCc1ccccc1	-1	-15	-2	0	4
C/C(C/C(C)=C1/SC(=S)NC1=O)=C1\SC(=S)NC1=O	.	-1	1	.	49*
Cc1ccc(S(=O)(=O)Nc2cccc3c2O[C@H](CN(C)S(=O)(=O)c2cn(C)cn2)[C@@H](C)CN([C@@H](C)CO)C3=O)cc1	0	-3	-1	1	-5
COc1cc(OC)c(C(=O)OCC(=O)NC2CCCCCCC2)cc1OC	-1	.	-5	1	.
COc1cccc(S(=O)(=O)N(C)C[C@H]2Oc3cc(C#CCC(C)C)ccc3S(=O)(=O)N([C@@H](C)CO)C[C@H]2C)c1	0	24	0	1	-4
O=S(=O)(NCc1ccccn1)c1cc(C(F)(F)F)ccc1Cl	43*	-8	2	-4	-2
O=[N+]([O-])c1cccc(-c2nc3ccc([N+](=O)[O-])cc3[nH]2)c1	1	-2	2	1	2
O=C(O)COc1ccccc1/C=C1\SC(=S)N(NC(=O)c2ccccc2O)C1=O	.	-9	8	15	21*
CC1CCC(C(C)C)C(OC(=O)Cn2nnc3c(cnn3-c3ccccc3)c2=O)C1 (configuration not stated)	0	5	1	2	-9
CN1CCN(NC(=O)Nc2ccc(F)cc2)CC1	0	0	-2	48*	-2
COCC(=O)N(C)C[C@H]1Oc2cc(C#CCC(C)C)ccc2S(=O)(=O)N([C@H](C)CO)C[C@H]1C	0	-18	-1	1	-3
O=C(NCC1CCCO1)C(c1ccc(F)cc1)N(CC1CCCO1)C(=O)c1ccc(-c2ccccc2)[nH]1 (configuration not stated)	0	-20	2	48*	2

High-throughput results (PubChem BioAssay)
